Reference: the supplement of paper PMC11732987, “Enantioselective OTUD7B fragment discovery through chemoproteomics screening and high-throughput optimisation” (Communications Chemistry, 2025)

Legend:
Assay in all cases: log2 ratio of Biotin-Ahx-Ub-VS probe labelling (fragment/DMSO); higher = less target engagement (more negative = stronger competition), active = hit call of the paper (q ≤ 0.05, log2 ratio ≤ -1)
Details in all cases: compound concentration: 200 uM; treatment time: 3 h
ALG13 = target: T1, ALG13 (UniProt Q9NP73)
T1 sequence (whole entry): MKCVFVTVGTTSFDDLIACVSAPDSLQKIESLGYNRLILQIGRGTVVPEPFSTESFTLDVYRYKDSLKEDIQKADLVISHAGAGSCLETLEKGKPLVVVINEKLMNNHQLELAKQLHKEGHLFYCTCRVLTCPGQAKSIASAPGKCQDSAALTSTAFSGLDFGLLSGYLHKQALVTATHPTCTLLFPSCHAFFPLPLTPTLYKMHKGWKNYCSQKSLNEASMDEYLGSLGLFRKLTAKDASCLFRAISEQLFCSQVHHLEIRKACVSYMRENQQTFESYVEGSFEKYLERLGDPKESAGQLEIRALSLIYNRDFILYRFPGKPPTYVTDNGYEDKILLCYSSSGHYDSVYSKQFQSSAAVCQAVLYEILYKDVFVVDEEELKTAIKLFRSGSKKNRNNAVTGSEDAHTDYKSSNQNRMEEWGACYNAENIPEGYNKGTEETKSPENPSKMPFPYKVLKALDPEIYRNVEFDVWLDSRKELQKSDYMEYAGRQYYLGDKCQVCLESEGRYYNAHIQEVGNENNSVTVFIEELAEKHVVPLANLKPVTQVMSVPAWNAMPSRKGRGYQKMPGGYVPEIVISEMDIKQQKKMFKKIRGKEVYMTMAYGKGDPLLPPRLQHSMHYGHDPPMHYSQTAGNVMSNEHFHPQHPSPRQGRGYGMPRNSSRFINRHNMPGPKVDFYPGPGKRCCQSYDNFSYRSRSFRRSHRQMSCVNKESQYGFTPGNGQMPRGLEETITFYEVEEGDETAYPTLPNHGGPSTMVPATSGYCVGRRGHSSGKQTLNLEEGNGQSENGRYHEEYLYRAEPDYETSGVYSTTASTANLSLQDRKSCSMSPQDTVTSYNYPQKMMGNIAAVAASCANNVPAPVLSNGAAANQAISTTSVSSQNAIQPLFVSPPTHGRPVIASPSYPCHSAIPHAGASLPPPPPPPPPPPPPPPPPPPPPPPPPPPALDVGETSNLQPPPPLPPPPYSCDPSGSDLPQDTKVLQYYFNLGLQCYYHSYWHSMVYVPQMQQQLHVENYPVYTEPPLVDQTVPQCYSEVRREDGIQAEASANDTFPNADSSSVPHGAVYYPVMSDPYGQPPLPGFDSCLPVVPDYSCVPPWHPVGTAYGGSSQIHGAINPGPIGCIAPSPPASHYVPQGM
Procedure, shortened: (§1)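 HEK293T lysate (495 µg per sample, in Tris/CHAPS/IGEPAL buffer with protease inhibitors) was exposed in triplicate for 3 h to fragment at 200 µM or to vehicle, then to Biotin-Ahx-Ub-VS at 0.5 µM final for 1 h. Labelled DUBs were enriched on NeutrAvidin, digested with LysC and trypsin, and analysed by diaPASEF LC-MS/MS. Spectronaut label-free quantities were normalised to the global median, and values are average log2 ratios of fragment over vehicle from an unpaired t-test. Only proteins with ≥2 unique peptides were used.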

ATXN3 = ATXN3 (UniProt P54252)
Sequence of ATXN3 (P54252 whole entry): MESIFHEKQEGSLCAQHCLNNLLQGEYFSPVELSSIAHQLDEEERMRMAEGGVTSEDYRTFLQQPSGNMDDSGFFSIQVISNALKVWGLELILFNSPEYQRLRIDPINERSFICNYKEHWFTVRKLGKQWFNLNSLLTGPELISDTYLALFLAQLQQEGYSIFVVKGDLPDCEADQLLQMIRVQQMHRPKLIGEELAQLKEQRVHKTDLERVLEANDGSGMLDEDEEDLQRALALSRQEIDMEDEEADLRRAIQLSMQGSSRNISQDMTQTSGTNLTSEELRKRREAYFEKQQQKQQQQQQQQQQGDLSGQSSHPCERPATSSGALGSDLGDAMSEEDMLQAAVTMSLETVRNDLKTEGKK
Procedure, shortened: as §1

BAP1 = target: T2, BAP1 (UniProt Q92560)
T2 sequence (whole entry): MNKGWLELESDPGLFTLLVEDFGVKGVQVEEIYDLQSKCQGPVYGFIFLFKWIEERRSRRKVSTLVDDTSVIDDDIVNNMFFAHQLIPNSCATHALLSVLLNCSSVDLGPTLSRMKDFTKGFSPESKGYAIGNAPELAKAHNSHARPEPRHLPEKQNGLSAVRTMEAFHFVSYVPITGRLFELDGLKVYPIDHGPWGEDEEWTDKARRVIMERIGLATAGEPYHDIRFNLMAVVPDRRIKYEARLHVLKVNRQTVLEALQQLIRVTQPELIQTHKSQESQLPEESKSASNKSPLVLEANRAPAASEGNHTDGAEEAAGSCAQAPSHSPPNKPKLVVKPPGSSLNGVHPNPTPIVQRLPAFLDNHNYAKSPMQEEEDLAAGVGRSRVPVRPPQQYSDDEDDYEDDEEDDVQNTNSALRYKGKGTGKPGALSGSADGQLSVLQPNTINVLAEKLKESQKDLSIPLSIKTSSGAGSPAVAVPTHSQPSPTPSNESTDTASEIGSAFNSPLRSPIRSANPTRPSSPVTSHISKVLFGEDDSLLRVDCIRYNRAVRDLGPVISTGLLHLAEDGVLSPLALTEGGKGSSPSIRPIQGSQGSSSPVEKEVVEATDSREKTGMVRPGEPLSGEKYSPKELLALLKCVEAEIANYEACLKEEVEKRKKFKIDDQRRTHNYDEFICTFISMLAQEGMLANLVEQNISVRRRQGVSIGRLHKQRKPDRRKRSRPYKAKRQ
Procedure, shortened: as §1

EIF3F = EIF3F (UniProt O00303)
Sequence of EIF3F (O00303 whole entry): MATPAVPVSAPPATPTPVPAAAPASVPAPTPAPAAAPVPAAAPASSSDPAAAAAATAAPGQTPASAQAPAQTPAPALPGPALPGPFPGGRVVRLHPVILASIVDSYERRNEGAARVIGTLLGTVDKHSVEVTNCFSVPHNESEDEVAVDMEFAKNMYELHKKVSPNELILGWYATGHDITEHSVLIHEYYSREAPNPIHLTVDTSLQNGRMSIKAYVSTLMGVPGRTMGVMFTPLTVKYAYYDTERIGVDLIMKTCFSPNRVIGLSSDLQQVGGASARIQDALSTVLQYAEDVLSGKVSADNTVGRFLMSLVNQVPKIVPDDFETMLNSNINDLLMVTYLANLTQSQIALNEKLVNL
Procedure, shortened: as §1

EIF3H = EIF3H (UniProt O15372)
Sequence of EIF3H (O15372 whole entry): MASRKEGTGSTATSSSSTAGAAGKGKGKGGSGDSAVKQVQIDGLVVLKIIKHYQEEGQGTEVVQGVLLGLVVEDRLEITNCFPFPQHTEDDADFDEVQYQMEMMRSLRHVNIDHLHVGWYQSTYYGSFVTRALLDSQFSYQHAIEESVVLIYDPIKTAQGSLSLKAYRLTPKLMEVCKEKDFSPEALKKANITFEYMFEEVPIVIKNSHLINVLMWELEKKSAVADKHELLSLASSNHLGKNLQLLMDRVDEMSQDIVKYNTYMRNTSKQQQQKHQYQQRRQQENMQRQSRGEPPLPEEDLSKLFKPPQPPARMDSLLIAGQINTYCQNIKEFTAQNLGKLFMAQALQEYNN
Procedure, shortened: as §1

FAM105A = target: T3, FAM105A (UniProt Q9NUU6)
T3 sequence (whole entry): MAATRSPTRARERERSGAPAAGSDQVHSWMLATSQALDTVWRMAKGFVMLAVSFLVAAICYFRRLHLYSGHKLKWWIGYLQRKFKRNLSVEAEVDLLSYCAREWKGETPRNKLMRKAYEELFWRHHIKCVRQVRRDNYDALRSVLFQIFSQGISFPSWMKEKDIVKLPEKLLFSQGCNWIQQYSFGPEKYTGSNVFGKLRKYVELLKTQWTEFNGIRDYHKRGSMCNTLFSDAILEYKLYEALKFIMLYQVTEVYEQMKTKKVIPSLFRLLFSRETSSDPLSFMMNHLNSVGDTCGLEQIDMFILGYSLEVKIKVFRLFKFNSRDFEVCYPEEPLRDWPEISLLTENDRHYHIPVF
Procedure, shortened: as §1

OTUB1 = OTUB1 (UniProt Q96FW1)
Sequence of OTUB1 (Q96FW1 whole entry): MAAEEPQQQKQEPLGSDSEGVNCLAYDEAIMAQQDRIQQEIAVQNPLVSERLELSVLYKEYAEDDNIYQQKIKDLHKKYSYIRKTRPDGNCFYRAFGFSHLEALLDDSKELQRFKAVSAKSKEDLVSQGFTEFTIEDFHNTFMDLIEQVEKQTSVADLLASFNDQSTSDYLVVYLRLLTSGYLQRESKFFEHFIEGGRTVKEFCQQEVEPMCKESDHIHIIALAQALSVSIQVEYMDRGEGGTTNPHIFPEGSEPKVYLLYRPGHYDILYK
Procedure, shortened: as §1

OTUD4 = target: T4, OTUD4 (UniProt Q01804)
T4 sequence (whole entry): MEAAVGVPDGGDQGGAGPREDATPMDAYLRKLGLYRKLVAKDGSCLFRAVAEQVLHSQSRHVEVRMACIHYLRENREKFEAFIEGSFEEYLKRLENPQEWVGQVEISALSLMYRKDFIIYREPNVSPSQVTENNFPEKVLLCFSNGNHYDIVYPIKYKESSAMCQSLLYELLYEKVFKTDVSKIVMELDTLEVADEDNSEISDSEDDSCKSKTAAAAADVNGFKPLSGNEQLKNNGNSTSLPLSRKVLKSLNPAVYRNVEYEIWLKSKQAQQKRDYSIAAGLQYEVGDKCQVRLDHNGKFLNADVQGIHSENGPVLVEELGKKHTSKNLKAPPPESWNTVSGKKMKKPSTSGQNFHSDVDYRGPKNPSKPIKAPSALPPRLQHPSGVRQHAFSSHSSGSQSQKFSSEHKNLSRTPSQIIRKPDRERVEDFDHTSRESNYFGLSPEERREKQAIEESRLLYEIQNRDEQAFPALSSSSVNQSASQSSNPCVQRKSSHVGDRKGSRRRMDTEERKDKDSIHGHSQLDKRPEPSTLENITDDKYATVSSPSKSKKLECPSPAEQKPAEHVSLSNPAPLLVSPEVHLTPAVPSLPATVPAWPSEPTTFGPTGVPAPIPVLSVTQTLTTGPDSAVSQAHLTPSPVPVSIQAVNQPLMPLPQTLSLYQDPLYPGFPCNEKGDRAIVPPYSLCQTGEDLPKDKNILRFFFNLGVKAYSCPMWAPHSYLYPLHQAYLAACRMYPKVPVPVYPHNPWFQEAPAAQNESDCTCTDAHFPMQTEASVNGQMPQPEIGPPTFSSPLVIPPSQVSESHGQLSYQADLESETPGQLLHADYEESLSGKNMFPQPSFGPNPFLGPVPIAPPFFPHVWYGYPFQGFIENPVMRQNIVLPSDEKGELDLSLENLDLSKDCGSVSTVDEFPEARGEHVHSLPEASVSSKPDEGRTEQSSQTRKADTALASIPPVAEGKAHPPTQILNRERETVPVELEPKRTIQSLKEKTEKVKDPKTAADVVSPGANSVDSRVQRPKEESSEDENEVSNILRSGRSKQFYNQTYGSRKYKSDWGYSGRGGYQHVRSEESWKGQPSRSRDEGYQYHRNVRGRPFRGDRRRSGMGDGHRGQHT
Procedure, shortened: as §1

OTUD5 = target: T5, OTUD5 (UniProt Q96G74)
T5 sequence (whole entry): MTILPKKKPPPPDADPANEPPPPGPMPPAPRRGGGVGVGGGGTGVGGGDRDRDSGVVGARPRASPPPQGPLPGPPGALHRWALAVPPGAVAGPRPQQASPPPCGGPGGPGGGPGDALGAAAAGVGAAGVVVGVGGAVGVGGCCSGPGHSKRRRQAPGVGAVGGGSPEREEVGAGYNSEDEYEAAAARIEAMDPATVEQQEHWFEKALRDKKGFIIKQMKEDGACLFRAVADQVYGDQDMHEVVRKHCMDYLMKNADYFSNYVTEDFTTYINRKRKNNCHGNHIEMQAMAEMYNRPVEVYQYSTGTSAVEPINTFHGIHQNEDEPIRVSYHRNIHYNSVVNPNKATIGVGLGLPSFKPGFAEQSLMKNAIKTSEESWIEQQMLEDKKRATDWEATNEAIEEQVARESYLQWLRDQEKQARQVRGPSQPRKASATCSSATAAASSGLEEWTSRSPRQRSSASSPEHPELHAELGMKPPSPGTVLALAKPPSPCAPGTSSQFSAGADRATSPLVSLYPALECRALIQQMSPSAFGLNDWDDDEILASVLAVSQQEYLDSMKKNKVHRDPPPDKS
Procedure, shortened: as §1

Measured: log2 ratio of Biotin-Ahx-Ub-VS probe labelling

Cc1n[nH]c2c1CN(C(=O)CCl)CC2
active: OTUD5 -1.05
inactive: ALG13 0.0341 | ATXN3 -0.888 | BAP1 -1.1 | EIF3F -0.389 | EIF3H 0.366 | FAM105A 0.0256 | OTUB1 -0.0671 | OTUD4 -0.753
